This is an account of results in publication PMC12136788.

The labels stand for the following.
T1: UNK ZnF1-3 (human, UniProt Q9C0B0 31-174)
T1 sequence: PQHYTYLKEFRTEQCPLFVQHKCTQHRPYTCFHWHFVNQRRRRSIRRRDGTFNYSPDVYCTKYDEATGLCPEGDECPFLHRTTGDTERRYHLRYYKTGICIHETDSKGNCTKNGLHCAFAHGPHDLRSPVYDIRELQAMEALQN

B1: chr9:35286173:35286174:+_ENSMUSG00000038119_ENSMUST00000042842|mus_hu|FALSE|FALSE (ssRNA)
RNA: GGGAGUUCUACAGUCCGACGAUCAGUGUUAUUGUUACUUGAUGGAAUGUACGUCCACUUUAGCAUGAUCUGAGUAUCGCUGACAGCCUCUGUGUAUGCAAUGUGAGGUCCAGUUAUUGGACGGCUGGAAAAGCGAUUGGGGAACAACAGAGGAUUGAGCAUCA
B2: chr1:39494564:39494565:+_ENSG00000168653_ENST00000372967|hu_hu|hu_hu_hu_mus_True|28_68 (ssRNA)
RNA: GGGAGUUCUACAGUCCGACGAUCAUGCAUUCGCCUCAUCGUUUUGUACCGAAGCAAGCACUCUUCGAAAUCAUCAUACUCUAUCUUGCACUCCUUUUUCGCCCGGGUAUAACCGAUCCCGUGUGCACACUCUAUCCACUCUUUCAACAGAGGAUUGAGCAUCA
B3: 3369786_3369906_1343_3pUTR_ENSMUSG00000025899_ENSMUST00000053407|mouse|control|control (ssRNA)
RNA: GGGAGUUCUACAGUCCGACGAUCAGUCCUUGUUGAUGCCAAGGUAUUUUCCAUUUCCACAUCCGAUAUCUGCCACUAUGGAACCACUUGGCAAAGCUUUCAGGAACUCUACUAUGCGUGGCCAUGGGCUAUGUCUUGUGCUGCCAACAGAGGAUUGAGCAUCA
B4: chr7:141450121:141450122:+_ENSG00000106028_ENST00000265304|hu_mus|hu_hu_hu_mus_True|68_88 (ssRNA)
RNA: GGGAGUUCUACAGUCCGACGAUCUCAUCCGUUCUAUGCCUUUUCUUUCGUCUGGUCACUCAGAAAUAUAAUAUUAUCAGCUAUGAUUGUUGUUGCUUGCCGCCUCACAUUGUUUUUAUCCAUGUACUCGCCAUAGUCCACUUUCAACAGAGGAUUGAGCAUCA
B5: 139369022_139369142_3059_CDS_ENSG00000148396_ENST00000313050|human|control|control (ssRNA)
RNA: GGGAGUUCUACAGUCCGACGAUCGUCAGAAUGGGACGGGUUGUACACGUUUACAGGAUUUUCCAAAGUCCUGCUUAAGGUAAAGUCUAGGGCUCCGUAAGUGUCUUCCUGAUGACUGGAAUGGUUUGCCUUAUUACCAUCAGGCAACAGAGGAUUGAGCAUCA
B6: chr1:109605286:109605287:-_ENSG00000197780_ENST00000461096|hu_mus|hu_hu_hu_mus_True|8_108 (ssRNA)
RNA: GGGAGUUCUACAGUCCGACGAUCAAGAACAAUAACAACAUUCAGUAACCUCUUUAAAUGCAAUUAUCCUUAUUAUAAGCUAAGCAGAAUAAUAAUUUAAUACCGUAAGUGAACUACACACAAAGCCGUGUAUUCAGAAAUGGUCAACAGAGGAUUGAGCAUCA
B7: 25140584_25140782_2291_CDS_ENSMUSG00000026965_ENSMUST00000028341|mouse|control|control (ssRNA)
RNA: GGGAGUUCUACAGUCCGACGAUCUGCCCAGAAGAGCAGUAGCUCCUCUUCCUUCUGGUCAGCCUGGGAGGCCAUGCCUGAGUCACUCUCAUCAUCACUGUCAAUCAGCACCAUGUUGUCCCUAUCCUGAGGCCGCUCUUCCUCCAACAGAGGAUUGAGCAUCA
B8: chr15:23003119:23003120:+_ENSG00000068793_ENST00000560848|hu_mus|FALSE|FALSE (ssRNA)
RNA: GGGAGUUCUACAGUCCGACGAUCUUAUAAAGUUAAGCUUUCAGAUCAAAAGUAGGUUCAGACAUAAUGGAAAAUAGCCCCUAAAAAUUUCAAUAUAGUUUACAUAAAGACAAACAUGCCAUCAGUUACUGGGAUGCUGUGAGCCAACAGAGGAUUGAGCAUCA
B9: chr11:60965468:60965469:-_ENSMUSG00000042506_ENSMUST00000041683|mus_mus|motif|central (ssRNA)
RNA: GGGAGUUCUACAGUCCGACGAUCCUAACCACAGUACAAUCAUUGGAUUUUUUUUCCCUCACGAUUUUUUAUUUCAAAGCGGUAAUAAAUGAAACAAACCACUUGUCAAAAAGAACAAUGAUUUUACACAAGGAAAAGCAUACACAACAGAGGAUUGAGCAUCA
B10: chr17:87833181:87833182:-_ENSMUSG00000036438_ENSMUST00000040440|perfect_dup|motif|central (ssRNA)
RNA: GGGAGUUCUACAGUCCGACGAUCCGGGCUUAGAUAUAGCCAGAGUAAGCCACAUGCAACAUGUUACUUCAUCAAUUUUCGGAAAUAAGGUUUAAGGACAAUGACAGUAAGAUAAGGGAAGAAAACAUGGAGGAAUGAAGUCCUCAACAGAGGAUUGAGCAUCA
B11: chr18:52893488:52893489:-_ENSG00000196628_ENST00000354452|hu_hu|hu_hu_hu_mus_True|8_18 (ssRNA)
RNA: GGGAGUUCUACAGUCCGACGAUCUAUUUAGACCAUUUCCGCGGAGUUAUGGCAUUUACUCAGUGCUGAUAGGUGGAAAAACUACUUCAACAGGGAUUUUUUUUUUCCUUAAUACAUGCCAAGAAUUGUGUGGCUGUAAAACAGCAACAGAGGAUUGAGCAUCA
B12: 137534387_137536831_709_CDS_ENSG00000094880_ENST00000394886|human|control|control (ssRNA)
RNA: GGGAGUUCUACAGUCCGACGAUCCUCCUCUAUCAACUGCAACUCUGUGUAUAUAUGAGCCAGAAAAAACUCUUUCAUCCAGGUGUCUGGCAAAGACAGGAACUUCAGCAUCUCUUUGUCUGUGAUCAGGUUACAGAGUUCUAACAACAGAGGAUUGAGCAUCA
B13: chr16:94651144:94651145:+_ENSMUSG00000040785_ENSMUST00000117648|mus_hu|mus_mus_mus_hu_True|68_108 (ssRNA)
RNA: GGGAGUUCUACAGUCCGACGAUCAUUCUCUUGGAUCAAGUGGCGAAUAACAUAGUCCACUGCUUCAUGGACAAAAUUUCUGCUAGAAAAACAGGUUGUAUAGUCUUCUGUGCUCAAAACUUUCCAAGAAAGCAAUUCUUUGAGCAACAGAGGAUUGAGCAUCA
B14: chr14:89307221:89307222:+_ENSG00000165533_ENST00000346301|hu_mus|hu_hu_hu_mus_False|58_98 (ssRNA)
RNA: GGGAGUUCUACAGUCCGACGAUCUCCUGUUUGGUUAGUUCCAGGGAGCUUCAAAGAUGUGCCAGGGCGUGGGACCUGAGCUAUAGCAUUUUCAUCCAGGAUCAUUUCAGCAAUUCCUUCCUGGUCCACAUCAAUUUCAUCUAUCAACAGAGGAUUGAGCAUCA
B15: chr3:179287964:179287965:+_ENSG00000136518_ENST00000429709|hu_hu|hu_hu_hu_mus_True|88_108 (ssRNA)
RNA: GGGAGUUCUACAGUCCGACGAUCCUUUAGAGGUGAAAUGGCCUCCAUAUUCUCCCUGGGCACGCGGAGGGCAUUGGUGUCUAUGUAGUAGGUGGGCCCGCCCUGCUUGCCUUUGUCACCAUCAAUCUCCAUCAUUGUACUUCCCAACAGAGGAUUGAGCAUCA
B16: chrX:71549400:71549401:+_ENSMUSG00000019087_ENSMUST00000019231|mus_hu|mus_mus_mus_hu_False|8_98 (ssRNA)
RNA: GGGAGUUCUACAGUCCGACGAUCGCAGUAGGAAGAGCAAACCUUUCCAGUCCAGUGCGCUGCAGGGUGGGAAAGCAACAACACGGACACCGUCCCACCCUCAACCCCCCCACUGGCACAGGGUCACAUCUGGGUCAUCAAAGACAACAGAGGAUUGAGCAUCA
B17: 120770645_120770765_141_5pUTR_ENSMUSG00000043207_ENSMUST00000058754|mouse|control|control (ssRNA)
RNA: GGGAGUUCUACAGUCCGACGAUCCUCAGCGACACGCGUCCCUCGGAGAGUGCCAGCGGUGUCACAACAAUACGGGUCCCUUCCGAGGGCUUCUUCAGACGCCCAUUCCCUCAGCUUUGCCAGAAGUGUCACAAAGACACGAUUCAACAGAGGAUUGAGCAUCA
B18: chr7:118215947:118215948:-_ENSMUSG00000005610_ENSMUST00000162415|mus_mus|FALSE|FALSE (ssRNA)
RNA: GGGAGUUCUACAGUCCGACGAUCGGUCCUUGCAAUAGACUGCCUCUGCUUGAGAACUUAGGAUGUAAUUAUUGCAUGCUGCUAAUAUUCUAUCUAAACAUUAAGGAUACUCCUAAAGUAUUUGAUGGUAGACUAUGAUUAAGACAACAGAGGAUUGAGCAUCA
B19: 78432385_78432637_487_CDS_ENSG00000162613_ENST00000370768|human|control|control (ssRNA)
RNA: GGGAGUUCUACAGUCCGACGAUCUUCAGGUGUUCCAGUUAACAUACAGGACCUUUCUGGAAGGCCACCACUGUCAGGAGCUAUCUGUAUUUUGCAUCCAGAUUCCUGUUGUAUGCGUGAGAUCUGUUCACCUCCUCUGCCAAUCAACAGAGGAUUGAGCAUCA
B20: chr8:35203877:35203878:-_ENSMUSG00000031513_ENSMUST00000033910|mus_hu|FALSE|FALSE (ssRNA)
RNA: GGGAGUUCUACAGUCCGACGAUCGGAAGGGCACAUCCAAGCAUCAAAAACAUCAGUCCGAUUGCUCCUCCAAAGGACAAACUAAUCAAAGCUUUGAUGCCUGCCAUGGCGGUGACGUCGCUCCUGGCUCCACGACCCGAGGCGCAACAGAGGAUUGAGCAUCA
B21: chr2:48026839:48026840:+_ENSG00000116062_ENST00000540021|hu_hu|hu_hu_hu_mus_False|38_108 (ssRNA)
RNA: GGGAGUUCUACAGUCCGACGAUCAUAGUGUGCCACUAGCGUCCUAAAUCUGGAACAGUGGCGGUCAUCCGAAAACUGGCCGAUGAAAAACUUGCCCAGUGAAGUAUCCACAAAGCAAACACCAUACACACGAGUGUGACCAGACAACAGAGGAUUGAGCAUCA
B22: chr16:46990815:46990816:-_ENSG00000069345_ENST00000563158|hu_hu|motif|central (ssRNA)
RNA: GGGAGUUCUACAGUCCGACGAUCUCAAAAUGAAGAUGUAAAGCUUUGUGGUUAGUUUAAAUUAUACACUCUGUAGAUACGGUACCAAUUUUAAAAGUUAUACAUAGACCAACAGAUGUCCCUCAGUUCAUCUGGAUUGAUAAGCAACAGAGGAUUGAGCAUCA

Over roughly 24,000 sequences, “enrichment r” has its median near 0.99; the highest 2% begin near 3.7. Only a sample is shown.

For this test, the target named is T1, UNK ZnF1-3. As to the kind of experiment: nsRBNS (natural sequence RNA bind-n-seq); RBNS binding buffer (assumed for nsRBNS): 25 mM Tris pH 7.5, 150 mM KCl, 3 mM MgCl2, 0.01% Triton X-100, 500 ug/ml BSA, 20 U/ml SUPERase-In, 4 C; UNK is unkempt and MSI1 is Musashi-1; names of the RNAs are library labels; protein concentration not given here; high values mean tight binding.
Consider B1, for which the binding signal is 1.04 enrichment R.
As for B2, the figure is 0.701 enrichment R; as for B3, 0.678 enrichment R.
In the case of B4, the binding signal is 0.541 enrichment R.
In turn, B5 returned a binding signal of 0.675 enrichment R.
Regarding B6, the binding signal is 0.741 enrichment R.
The value for B7 was 1.06 enrichment R; that for B8 was 2.11 enrichment R.
B9 yielded a binding signal of 0.852 enrichment R.
In turn, B10 yielded a binding signal of 2.55 enrichment R.
B11 displayed a binding signal of 1.05 enrichment R.
The molecule B12 returned a binding signal of 1.71 enrichment R.
For the molecule B13, the binding signal is 0.52 enrichment R.
Take B14: the binding signal worked out at 0.829 enrichment R.
B15 came in with a binding signal of 0.786 enrichment R.
The value for B16 was 0.928 enrichment R; that for B17 was 0.703 enrichment R; that for B18 was 1.31 enrichment R.
B19 had a binding signal of 0.709 enrichment R.
The value for B20 was 2.82 enrichment R.
Molecule B21 had a binding signal of 1.07 enrichment R.
The value for B22 was 0.61 enrichment R.
